The list is not random: actives were taken first. Their share in the collection is about 12%.
HP1b chromo inh: blocks HP1-beta chromodomain binding to methylated histone tails. P83916. AlphaScreen HP1-beta / biotin-H3K9me3 peptide binding. Potency, µM (series often up to 114 µM), hits mostly inhibitors. actives 0.56% (n = 390,000). AID 540317; further: nearly all actives have a fitted effect of over 70% in size
Target sequence (P83916 whole entry, looked up): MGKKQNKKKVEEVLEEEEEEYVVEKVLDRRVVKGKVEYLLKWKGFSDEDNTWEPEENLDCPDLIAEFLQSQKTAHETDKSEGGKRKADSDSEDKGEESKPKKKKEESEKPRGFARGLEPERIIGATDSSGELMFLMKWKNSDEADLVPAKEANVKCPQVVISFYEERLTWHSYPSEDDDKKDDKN
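AlphaScreen: HP1-beta (50 nM) preformed 30 min with biotin-H3(1-18)K9me3 peptide (50 nM) in PBS pH 7.4, 0.01% Tween-20. Compound added for 30 min at RT, then streptavidin donor/nickel chelate acceptor beads (10 ug/mL) for 30 min.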
BAZ2B inh: BAZ2B (human) inhibition | Q9UIF8 | AlphaScreen BAZ2B-H3K14Ac peptide displacement | Potency, µM (top dose mostly 114 µM), usual class: inhibitors | actives 4.4% (n = 360,000); further: nearly all actives have a fitted effect of over 60% in size
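BAZ2B (50 nM) with biotin-H3(5-23)K14Ac peptide (50 nM) in PBS pH 7.4, 0.01% Tween-20, preformed 30 min, then compound 30 min at room temperature; top concentration 110uM. AlphaScreen streptavidin donor/nickel chelate acceptor beads (10 ug/mL final), 20 min dark, signal read.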
JMJD2A Tudor: JMJD2A Tudor domain (human) inhibition. AlphaScreen JMJD2A-Tudor / H3K4me3 peptide binding. Potency, µM (highest dose often 114 µM), actives largely listed as inhibitors. actives 4.4% (n = 390,000). AID 504339; further: nearly all actives have a fitted effect of over 50% in size
PLK1 PBD inh: blocks phosphopeptide binding to human PLK1 polo-box domain; Plk1 PBD binding of FITC phosphopeptide, fluorescence polarization; P53350; Potency, µM, most hits filed as inhibitors; actives 2.8% (n = 360,000); further: series mostly up to about 57 µM; nearly all actives have a fitted effect of over 65% in size
G9a inh: blocks human histone lysine methyltransferase G9a | Potency, µM (titrated, usually from 102 µM), actives largely listed as inhibitors | actives 8.8% (n = 350,000) | Q96KQ7 | G9a H3K9 monomethylation, AlphaScreen, 2 h; further: nearly all actives have a fitted effect of over 75% in size
Target sequence (Q96KQ7 913-1193 limits assumed): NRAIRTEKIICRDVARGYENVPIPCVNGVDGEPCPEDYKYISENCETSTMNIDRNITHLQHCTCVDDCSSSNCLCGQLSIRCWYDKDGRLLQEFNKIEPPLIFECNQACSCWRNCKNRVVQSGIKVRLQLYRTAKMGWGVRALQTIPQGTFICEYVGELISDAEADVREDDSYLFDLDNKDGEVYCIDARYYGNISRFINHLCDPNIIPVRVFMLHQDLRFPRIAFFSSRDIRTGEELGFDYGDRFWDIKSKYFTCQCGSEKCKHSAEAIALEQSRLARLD
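Enzyme 20 nM + cpd, 15 min RT; add b-H3K9 pep 500 nM / SAM 20 uM; 2 h RT; anti-H3K9me1 Ab 0.5 ug/mL + SA donor / anti-rabbit acceptor beads 20 ug/mL each, 10 min; AlphaScreen read.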
Sfp PPTase inh: blocks B. subtilis Sfp PPTase activity | Biochemical Sfp PPTase activity, qHTS | Potency, µM, most hits filed as inhibitors | actives 3.5% (n = 310,000) | Q9F4F7;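 further: the enzyme is Sfp with the accession as filed and its product quenches rhodamine fluorescence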
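Step 1, compound plus 15 nM Sfp-PPTase, 15 min, room temperature. Step 2, add rhodamine-CoA (5 uM) and BHQ-2-YbbR (12.5 uM). Step 3, read 525/598 nm fluorescence at 0 and 30 min.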
Hits are given with their value; [ ] = dose if it differs, or a comment. The call rests on the fitted dose curve; in most records, active means well fitted curve in the direction sought with a large enough effect; inconclusive means small, poorly fitted or top-dose-only effect, or another doubt; inactive means no such curve, though single readings can be large; an effect the other way counts as inactive or inconclusive.

COc1ccc(Cc2nn3c(-c4cc(OC)c(OC)c(OC)c4)nnc3s2)cc1 was read as HP1b chromo inh inconclusive, BAZ2B inh inactive, JMJD2A Tudor 79µM, PLK1 PBD inh 24µM, G9a inh inconclusive and Sfp PPTase inh inactive.
`Cc1cc(NC(=O)CCc2ccc(-c3ccccc3)o2)no1` gave HP1b chromo inh inactive, BAZ2B inh inactive, JMJD2A Tudor inactive, PLK1 PBD inh inactive and Sfp PPTase inh inactive.
Cc1ccccc1-n1c(-c2csc(C)c2C)n[nH]c1=S was read as HP1b chromo inh inactive, BAZ2B inh inactive, JMJD2A Tudor 50µM, PLK1 PBD inh inactive, G9a inh 1µM and Sfp PPTase inh inactive.
CCOC(=O)c1sc2nc(CC(=O)OC)nc(NCc3ccco3)c2c1C was read as HP1b chromo inh inactive, BAZ2B inh inconclusive, JMJD2A Tudor inconclusive, PLK1 PBD inh inactive, G9a inh inactive[12.7 µM] and Sfp PPTase inh inactive.
COc1ccc(-c2cn3cccnc3n2)cc1NC(=O)Nc1ccc(Cl)cc1 was read as HP1b chromo inh inactive, BAZ2B inh inactive, JMJD2A Tudor inactive and G9a inh inactive.
For COc1cc(NC(=O)CSc2nnc3c4ccccc4n(C)c3n2)cc(OC)c1OC the results were HP1b chromo inh inactive and JMJD2A Tudor inactive.
COc1nc(Cl)cn(-c2ccc(C)cc2)c1=O was read as HP1b chromo inh inactive, BAZ2B inh inactive, JMJD2A Tudor inactive, PLK1 PBD inh inactive, G9a inh inactive and Sfp PPTase inh inactive.
For COc1ccccc1-c1nnc(C2CCN(C(=O)c3cccc(Cl)c3)CC2)o1 the results were HP1b chromo inh inactive, BAZ2B inh inactive, JMJD2A Tudor inactive and G9a inh inactive.
CC(=O)Nc1nc(=S)n(-c2ccccc2)[nH]1 was read as HP1b chromo inh inconclusive, BAZ2B inh inconclusive, JMJD2A Tudor 18µM, PLK1 PBD inh 27µM, G9a inh 4µM and Sfp PPTase inh 16µM.
Screening CCCOC1(NC(=O)c2ccccc2)C(C)=CC(=O)C=C1C returned HP1b chromo inh inconclusive, BAZ2B inh inactive, JMJD2A Tudor inconclusive, PLK1 PBD inh inactive, G9a inh inactive[12.7 µM] and Sfp PPTase inh 56µM.
CCOC(=O)C1CCN(C(=O)c2[nH]c3ccc(OC)cc3c2C)CC1 was read as HP1b chromo inh inactive, BAZ2B inh inactive, JMJD2A Tudor inactive, PLK1 PBD inh inactive, G9a inh inactive and Sfp PPTase inh inactive.
CN(CC(=O)Nc1cccc(F)c1)C(=O)CNS(=O)(=O)c1ccc(N(C)C)c([N+](=O)[O-])c1 was read as HP1b chromo inh inactive, BAZ2B inh 71µM, JMJD2A Tudor inconclusive, PLK1 PBD inh 15µM and G9a inh 50µM.
For COc1ccccc1CNC(=O)CCC1N=C2c3ccccc3N=C(SCc3cccc(Cl)c3)N2C1=O (stereo not given) the results were HP1b chromo inh inactive, BAZ2B inh inactive, JMJD2A Tudor inactive and G9a inh inactive.
For O=C(OC[C@H]1O[C@@H](OC(=O)c2cc(O)c(O)c(OC(=O)c3cc(O)c(O)c(O)c3)c2)[C@H](OC(=O)c2cc(O)c(O)c(OC(=O)c3cc(O)c(O)c(O)c3)c2)[C@@H](OC(=O)c2cc(O)c(O)c(OC(=O)c3cc(O)c(O)c(O)c3)c2)[C@@H]1OC(=O)c1cc(O)c(O)c(OC(=O)c2cc(O)c(O)c(O)c2)c1)c1cc(O)c(O)c(OC(=O)c2cc(O)c(O)c(O)c2)c1 the results were BAZ2B inh 0.79µM and G9a inh 1.4µM.
`COc1ccccc1NC(C)C(=O)N/N=C/c1ccccc1OCc1cccc(Br)c1` (stereo not given) gave HP1b chromo inh inactive, BAZ2B inh inactive, JMJD2A Tudor inconclusive, PLK1 PBD inh inactive, G9a inh 50µM and Sfp PPTase inh inactive.
Screening CCOc1ccc(-c2nnc3ccc(SCC(=O)N4CCCCC4)nn23)cc1 returned HP1b chromo inh inactive, BAZ2B inh inactive, JMJD2A Tudor inactive, PLK1 PBD inh inactive, G9a inh 35.5µM and Sfp PPTase inh inactive.
`COc1ccc(/C=C/C(=O)NCCN2CCOCC2)cc1OC` gave HP1b chromo inh inactive, BAZ2B inh inactive, JMJD2A Tudor inconclusive, PLK1 PBD inh 17µM, G9a inh inconclusive and Sfp PPTase inh inactive.
Screening O=C(NCCN1CCOCC1)c1ccc2c(c1)N(Cc1c(F)cccc1Cl)C(=O)c1ccccc1S2 returned HP1b chromo inh inactive, BAZ2B inh inactive, JMJD2A Tudor inactive, PLK1 PBD inh inactive, G9a inh inconclusive and Sfp PPTase inh inactive.
`COc1cc(C2C3=C(CCCC3=O)Nc3[nH]n(-c4ccccc4)c(=O)c32)ccc1OC(C)=O` (stereo not given) gave HP1b chromo inh inactive, BAZ2B inh inconclusive, JMJD2A Tudor inactive, PLK1 PBD inh inactive, G9a inh 44.7µM and Sfp PPTase inh inactive.
`COc1ccc(N2CCN(S(=O)(=O)c3ccc(OC)c(C(=O)N4CCOCC4)c3)CC2)cc1` gave HP1b chromo inh inactive, BAZ2B inh inactive, JMJD2A Tudor inactive, PLK1 PBD inh inactive, G9a inh 45µM and Sfp PPTase inh inactive.
For O=C(Nc1ccc(N2CCCC2)cc1)c1ccc(Cl)cc1Cl the results were HP1b chromo inh inactive, BAZ2B inh inactive, JMJD2A Tudor inactive, PLK1 PBD inh inactive, G9a inh inactive and Sfp PPTase inh inactive.
For CC1=NN(c2cc(Cl)c(S(=O)(=O)O)cc2Cl)C(=O)C1 the results were HP1b chromo inh inactive, JMJD2A Tudor 89.1µM and PLK1 PBD inh inactive.
Screening COC(=O)[C@@H](NCc1ccc(OC)c(B(O)O)c1)C(C)C returned HP1b chromo inh inactive, JMJD2A Tudor inactive and PLK1 PBD inh inactive.
For CCOC(=O)[C@]12CCC=C1N(Cc1ccc(Cl)cc1Cl)C(=O)[C@H](CC(=O)NCc1cccc(C(F)(F)F)c1)C2 the results were PLK1 PBD inh inactive.
For OC(CN1CCNCC1)Cn1ccc2ccccc21 (stereo not given) the results were BAZ2B inh inconclusive, G9a inh inactive and Sfp PPTase inh inactive.
`COc1ccc2cc(CCNC(=O)c3ccc(Br)o3)c(=O)[nH]c2c1` gave HP1b chromo inh inactive, BAZ2B inh inactive, JMJD2A Tudor inactive, PLK1 PBD inh inactive, G9a inh 50µM and Sfp PPTase inh inactive.
Screening Oc1ccc(Br)cc1-c1cc(-c2ccccc2Cl)[nH]n1 returned HP1b chromo inh inactive, BAZ2B inh inactive, JMJD2A Tudor inactive[11.4 µM], PLK1 PBD inh 23.8µM, G9a inh inactive and Sfp PPTase inh inactive.
For CC1Cc2ccccc2N1C(=O)CN1CCC(C(N)=O)CC1 (stereo not given) the results were HP1b chromo inh inactive, BAZ2B inh inactive, JMJD2A Tudor inactive, PLK1 PBD inh inactive, G9a inh inactive and Sfp PPTase inh inactive.
`CC(C)(C)c1ccc(S(=O)(=O)NCC(=O)Nc2sc3c(c2C(N)=O)CCCC3)cc1` gave HP1b chromo inh inactive, BAZ2B inh inactive, JMJD2A Tudor inactive[11.4 µM], PLK1 PBD inh 27µM, G9a inh 50µM and Sfp PPTase inh inactive.
For Cc1ccc(C)c(NC(=O)C2C3C=CC(O3)C2C(=O)O)c1 (stereo not given) the results were HP1b chromo inh inactive, BAZ2B inh inactive, JMJD2A Tudor inactive, PLK1 PBD inh inactive, G9a inh 45µM and Sfp PPTase inh inactive.
Screening c1coc(C2Nc3cccc4cccc(c34)N2)c1 returned BAZ2B inh inconclusive, G9a inh inconclusive and Sfp PPTase inh 3.2µM.
C#CCOCCOCCOCCNc1nc(N2CCN(C(=O)[C@H](Cc3ccc(O)cc3)n3cc([C@@H](N)C(C)CC)nn3)CC2)nc(N2CCN(C(=O)[C@H](CCCCN)n3cc([C@@H](N)CO)nn3)CC2)n1 (stereo not given in full) was read as HP1b chromo inh inactive, BAZ2B inh 50µM, JMJD2A Tudor 40µM, PLK1 PBD inh inactive, G9a inh inactive[12.7 µM] and Sfp PPTase inh inactive.
